Measured values as given in PubChem BioAssay AID1209 (Sanford-Burnham Center for Chemical Genomics, 2008).
Hit rate of the full screen: of about 190,000 compounds, about 810 (0.43%) were called active. Rule as the data show it: active = inhibition above about 50%; inactive = the rest. This excerpt belongs to a sample that is enriched for actives.

Molecular target: Mannose-6-phosphate isomerase (Homo sapiens) (UniProt P34949)
Assay: inhibitors of human PMI, primary screen, biochemical, fluorescence intensity, coupled assay (AID 1209);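 also: plate controls were DMSO vehicle for no effect and wells lacking substrate for full effect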
Conditions: purified PMI enzyme, at 20 µM, hits give high values

Sequence of Mannose-6-phosphate isomerase (Homo sapiens) (P34949 whole entry, looked up): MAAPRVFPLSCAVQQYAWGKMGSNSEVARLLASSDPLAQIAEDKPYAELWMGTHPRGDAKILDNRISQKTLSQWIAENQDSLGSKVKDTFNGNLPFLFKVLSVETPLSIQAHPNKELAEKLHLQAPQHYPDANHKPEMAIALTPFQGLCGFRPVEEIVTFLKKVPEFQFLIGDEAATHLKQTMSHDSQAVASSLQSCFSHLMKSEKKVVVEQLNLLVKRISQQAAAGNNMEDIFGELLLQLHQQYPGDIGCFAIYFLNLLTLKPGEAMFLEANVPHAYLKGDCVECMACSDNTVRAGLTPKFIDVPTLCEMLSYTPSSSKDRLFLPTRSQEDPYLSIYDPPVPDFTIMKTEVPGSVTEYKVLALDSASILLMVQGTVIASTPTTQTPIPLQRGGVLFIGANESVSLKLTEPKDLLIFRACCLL

**Q.** How did the inhibition turn out when COC(=O)c1sc(=S)n(-c2ccccc2OC)c1N was run?
**A.** The inhibition was 0.3% (inactive).

**Q.** Which inhibition does the source give for Cc1cc(N2CCOCC2)ccc1/C=C1/SC(=O)NC1=O here?
**A.** Its inhibition is -13.8% (inactive).

**Q.** CCc1cccc(CC)c1NC(=O)c1cc(CN2C(=O)c3ccccc3C2=O)ccc1OC was tested. Which inhibition did it give?
**A.** Its inhibition is 3% (inactive).

**Q.** For CCOC(=O)N1CCN(c2nc(C)cc(C(F)(F)F)n2)CC1, which inhibition is on record?
**A.** The inhibition was 15.5% (inactive).

**Q.** For O=C(COC(=O)[C@@H]1CCCN1S(=O)(=O)c1ccccc1F)Nc1ccc(OC(F)F)cc1, which inhibition is on record?
**A.** Its inhibition is 9.6% (inactive).

**Q.** For CCOc1cc2c(C#N)c(N3CCCCC3)nc(N)c2c(N)n1, which inhibition is on record?
**A.** The inhibition was 62.4% (active).

**Q.** Cc1cc(C(=O)N/N=C/c2ccc(O)c([N+](=O)[O-])c2)n[nH]1 was tested. Which inhibition did it give?
**A.** Its inhibition is -7.3% (inactive).

**Q.** How did the inhibition turn out when CC1=C/C(=N\OS(=O)(=O)c2ccccc2)C=CC1=O was run?
**A.** Its inhibition is 96.1% (active).

**Q.** Which inhibition does the source give for COc1ccc(NC(=O)CCCn2c(=O)c3sccc3n(Cc3ccccc3C)c2=O)cc1 here?
**A.** The inhibition was 6.6% (inactive).

**Q.** COC(=O)Nc1ccc(S(=O)(=O)Nc2cnc3ccccc3n2)cc1 was tested. Which inhibition did it give?
**A.** The inhibition was -10.9% (inactive).

**Q.** For O=C(COC(=O)c1ccccc1NC(=O)C1CC1)c1ccc2c(c1)OCCO2, which inhibition is on record?
**A.** Its inhibition is 20.7% (inactive).

**Q.** How did the inhibition turn out when Cc1ccccc1Cn1c(=O)sc2ccccc2c1=O was run?
**A.** Its inhibition is 6% (inactive).

**Q.** With CC1=CC(=O)C=C(C)C1=NOc1ccccc1[N+](=O)[O-] as the compound, how does the inhibition read?
**A.** The inhibition was 25.5% (inactive).

**Q.** With CCc1c(C)sc(NC(=O)Cn2nc(C(F)(F)F)c3c2CCCC3)c1C#N as the compound, how does the inhibition read?
**A.** The inhibition was 15.3% (inactive).

**Q.** For CCOC(=O)C1=C(C)Nc2ccccc2N=C1NC(=O)Cc1ccc(Br)cc1, which inhibition is on record?
**A.** Its inhibition is 18.8% (inactive).

**Q.** For CCCCNc1cc(NC(C)=O)cc2cc(OC)c(OC)cc12, which inhibition is on record?
**A.** The inhibition was 53.3% (active).

**Q.** How did the inhibition turn out when CCN1/C(=C/c2cc[n+](C)cc2)C=Cc2cc(C)ccc21 was run?
**A.** The inhibition was 46.3% (inactive).

**Q.** Nc1cc(C(=O)OCC(=O)NCc2ccco2)ccc1Cl was tested. Which inhibition did it give?
**A.** The inhibition was -6.8% (inactive).

**Q.** CN(C(=S)Nc1ccc(SC(F)F)cc1)c1ccc(O)cc1 was tested. Which inhibition did it give?
**A.** The inhibition was 77.2% (active).

**Q.** O=C1/C(=C\c2ccco2)SC(=S)N1c1ccccc1 was tested. Which inhibition did it give?
**A.** The inhibition was 22.8% (inactive).

**Q.** Which inhibition does the source give for CCOC(=O)CC1C(=O)NCCN1C(=O)c1cccc(C(F)(F)F)c1 (configuration not stated) here?
**A.** Its inhibition is -0.3% (inactive).

**Q.** Which inhibition does the source give for COc1ccc2nc(S(=O)Cc3ncc(C)c(OC)c3C)[nH]c2c1 (configuration not stated) here?
**A.** The inhibition was 72.5% (active).

**Q.** O=C(O)c1ccc2c(c1)C(=O)N(c1cccc(-c3nc4ccccc4s3)c1)C2=O was tested. Which inhibition did it give?
**A.** Its inhibition is 102% (active).

**Q.** How did the inhibition turn out when Cc1csc(NC(=O)CSc2nc3ccccc3c(=O)[nH]2)n1 was run?
**A.** The inhibition was 0.4% (inactive).

**Q.** Which inhibition does the source give for CCN(CC)c1ccc(NC(=O)c2ccccc2)cc1S(=O)(=O)Nc1ccccc1OC here?
**A.** Its inhibition is 30.8% (inactive).

**Q.** O=C(/C=C/NNC(=O)c1ccc(Cl)cc1)c1ccccc1 was tested. Which inhibition did it give?
**A.** Its inhibition is -4.1% (inactive).

**Q.** With COc1ccc(NC(=S)Nc2cccc(S(=O)(=O)N3CCCCC3)c2)cc1 as the compound, how does the inhibition read?
**A.** Its inhibition is 1.3% (inactive).

**Q.** With CC1(c2ccccc2)NC(=O)N(CC(=O)Nc2cc(S(=O)(=O)N3CCOCC3)ccc2Cl)C1=O (configuration not stated) as the compound, how does the inhibition read?
**A.** The inhibition was 1.7% (inactive).

**Q.** Clc1cccc(Cl)c1CNc1ccc(N2CCCC2)cc1 was tested. Which inhibition did it give?
**A.** The inhibition was 87.2% (active).

**Q.** Which inhibition does the source give for Cc1ccnc(N2C3CCC2CC(O)(c2ccccc2)C3)n1 (configuration not stated) here?
**A.** The inhibition was -0.2% (inactive).

**Q.** Cc1nnsc1SCC(=O)O was tested. Which inhibition did it give?
**A.** Its inhibition is -12.4% (inactive).

**Q.** With CN(C)S(=O)(=O)c1cccc(C(=O)NCCc2ccccc2)c1 as the compound, how does the inhibition read?
**A.** The inhibition was 3.3% (inactive).

**Q.** How did the inhibition turn out when CCc1nc(N=Nc2c(O)[nH]c3ccccc23)c2c3c(sc2n1)CCC3 was run?
**A.** Its inhibition is -5.7% (inactive).

**Q.** For COc1cc(/C=c2\sc3nc(=O)c(-c4ccccc4)nn3c2=O)ccc1OCCC(C)C, which inhibition is on record?
**A.** Its inhibition is -1.8% (inactive).

**Q.** CC(=O)N1C(C)(C)CC(=NOS(=O)(=O)c2ccccc2)CC1(C)C was tested. Which inhibition did it give?
**A.** The inhibition was -17.4% (inactive).

**Q.** Which inhibition does the source give for NS(=O)(=O)c1ccc(N/N=C/c2ccccc2Br)cc1 here?
**A.** Its inhibition is 2% (inactive).

**Q.** How did the inhibition turn out when NC(=S)N/N=C/c1ccccc1 was run?
**A.** Its inhibition is 11.4% (inactive).

**Q.** For CCc1ccc(C(=O)COC(=O)c2nn(C)c(=O)c3ccccc23)cc1, which inhibition is on record?
**A.** The inhibition was -3.7% (inactive).

**Q.** With COc1ccccc1/C=C/C(=O)Nc1cccc(S(=O)(=O)NC2=NCCCCC2)c1 as the compound, how does the inhibition read?
**A.** The inhibition was -3.7% (inactive).

**Q.** For O=C1c2ccccc2C(=O)N1CC1c2ccccc2CCN1S(=O)(=O)c1cnc[nH]1 (configuration not stated), which inhibition is on record?
**A.** The inhibition was 7.7% (inactive).

**Q.** How did the inhibition turn out when CC(=O)Nc1cc(OC(C)=O)c2nonc2c1OC(C)=O was run?
**A.** Its inhibition is 83.9% (active).

**Q.** Which inhibition does the source give for O=C(CNCc1ccc(F)cc1)Nc1ccccc1[N+](=O)[O-] here?
**A.** Its inhibition is 5% (inactive).

**Q.** For O=c1c2cc(Br)ccc2nc(-c2ccc([N+](=O)[O-])cc2)n1O, which inhibition is on record?
**A.** The inhibition was -3.6% (inactive).

**Q.** COC(=O)c1cn(C(=O)c2ccc(C)cc2)c2ccccc12 was tested. Which inhibition did it give?
**A.** Its inhibition is 12.6% (inactive).

**Q.** Which inhibition does the source give for Cc1ccccc1N=Cc1cc2c(cc1[N+](=O)[O-])OCO2 here?
**A.** Its inhibition is 22.6% (inactive).

**Q.** For Cc1ccsc1C=C1C(=O)c2ccccc2C1=O, which inhibition is on record?
**A.** Its inhibition is 1.2% (inactive).

**Q.** With CC(=O)c1ccc(NC(=S)N2CCN(c3cccc(Cl)c3)CC2)cc1 as the compound, how does the inhibition read?
**A.** The inhibition was -6.5% (inactive).

**Q.** Oc1ccc(Br)cc1C=Nc1ccc2c3c(cccc13)CC2 was tested. Which inhibition did it give?
**A.** The inhibition was 38.4% (inactive).

**Q.** CCOC(=O)Cc1csc(NC(=O)Nc2cccc(Cl)c2)n1 was tested. Which inhibition did it give?
**A.** Its inhibition is -0.4% (inactive).

**Q.** For CC1CCc2c(sc(NC(=O)COC(=O)c3ccc(O)cc3)c2C#N)C1 (configuration not stated), which inhibition is on record?
**A.** Its inhibition is 2.3% (inactive).

**Q.** How did the inhibition turn out when O=[N+]([O-])c1cc2oc3c(c2c(C=NCc2ccccc2)c1O)CCCC3 was run?
**A.** Its inhibition is 6.3% (inactive).

**Q.** Which inhibition does the source give for CCCC(=O)Nc1cc(OC)c(OC)cc1C(=O)O here?
**A.** The inhibition was 6.8% (inactive).
